Assay results published in PubChem BioAssay (Tox21).
Results filed as inconclusive are left out. Calls of active or inactive are those of the source. Unless noted, the call rests on the fitted dose curve; in most records, active means well fitted curve in the direction sought with a large enough effect in the repeat runs; inconclusive means weak or mixed curves; inactive means no such curve, though single readings can be large; an effect the other way counts as inactive or inconclusive.

Assays:
[1] = biological target: Luciferin 4-monooxygenase (Photinus pyralis) (UniProt P08659); test: qHTS assay to identify small molecule inhibitors of firefly luciferase (AID 1224835); further: nearly all actives have a fitted effect of over 25% in size
Sequence of Luciferin 4-monooxygenase (Photinus pyralis) (P08659 whole entry, looked up): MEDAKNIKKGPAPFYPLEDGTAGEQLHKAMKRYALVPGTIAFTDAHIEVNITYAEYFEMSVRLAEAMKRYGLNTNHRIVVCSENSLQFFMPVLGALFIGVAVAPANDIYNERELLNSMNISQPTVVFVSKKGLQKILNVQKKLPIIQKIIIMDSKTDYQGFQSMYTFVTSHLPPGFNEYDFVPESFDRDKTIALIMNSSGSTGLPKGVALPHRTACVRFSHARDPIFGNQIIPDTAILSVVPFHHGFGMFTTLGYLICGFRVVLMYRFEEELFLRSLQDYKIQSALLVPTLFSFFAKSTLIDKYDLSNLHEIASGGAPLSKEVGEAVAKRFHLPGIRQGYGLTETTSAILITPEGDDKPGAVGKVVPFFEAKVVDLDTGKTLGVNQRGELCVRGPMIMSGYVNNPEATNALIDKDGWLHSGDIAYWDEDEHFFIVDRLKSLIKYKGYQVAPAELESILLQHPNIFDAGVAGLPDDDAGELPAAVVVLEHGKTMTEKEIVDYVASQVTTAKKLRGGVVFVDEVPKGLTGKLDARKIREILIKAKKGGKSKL
Method in brief: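 Inhibition of purified Photinus luciferase is measured by luminescence. Substrate levels (D-luciferin, ATP) sit at their KM values. Each compound is tested in a concentration series.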

[2] = qHTS assay to identify small molecule agonists of the constitutive androstane receptor (CAR) signaling pathway - cell viability counter screen (AID 1224836); further: nearly all actives have a fitted effect of over 45% in size
Method in brief: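 Fluorescence from CellTiter-Fluor indicates live cells after 23 h exposure. The human hepatoma line expresses hCAR and a CYP2B6-2.2kb reporter. Incubation medium contains 0.75 uM PK11195 (final).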

[3] = qHTS assay to identify small molecule antagonists of the constitutive androstane receptor (CAR) signaling pathway - cell viability counter screen (AID 1224837); further: nearly all actives have a fitted effect of over 45% in size
Method in brief: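 Read-out: CellTiter-Fluor fluorescence after 23 hr at 37 C/5% CO2. Cells: HepG2 double-stable for hCAR and CYP2B6-2.2kb. Compounds tested at 15 concentrations in the presence of CITCO, final concentration 50 nM.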

[4] = biological target: Thyrotropin receptor (Homo sapiens) (UniProt P16473); test: qHTS assay to identify small molecule agonists of the thyroid stimulating hormone receptor (TSHR) signaling pathway (AID 1224843; calls by dose curve; further: nearly all actives have a fitted effect of over 45% in size; further: potency means the concentration at half of the fitted maximal effect)
Sequence of Thyrotropin receptor (Homo sapiens) (P16473 whole entry, looked up): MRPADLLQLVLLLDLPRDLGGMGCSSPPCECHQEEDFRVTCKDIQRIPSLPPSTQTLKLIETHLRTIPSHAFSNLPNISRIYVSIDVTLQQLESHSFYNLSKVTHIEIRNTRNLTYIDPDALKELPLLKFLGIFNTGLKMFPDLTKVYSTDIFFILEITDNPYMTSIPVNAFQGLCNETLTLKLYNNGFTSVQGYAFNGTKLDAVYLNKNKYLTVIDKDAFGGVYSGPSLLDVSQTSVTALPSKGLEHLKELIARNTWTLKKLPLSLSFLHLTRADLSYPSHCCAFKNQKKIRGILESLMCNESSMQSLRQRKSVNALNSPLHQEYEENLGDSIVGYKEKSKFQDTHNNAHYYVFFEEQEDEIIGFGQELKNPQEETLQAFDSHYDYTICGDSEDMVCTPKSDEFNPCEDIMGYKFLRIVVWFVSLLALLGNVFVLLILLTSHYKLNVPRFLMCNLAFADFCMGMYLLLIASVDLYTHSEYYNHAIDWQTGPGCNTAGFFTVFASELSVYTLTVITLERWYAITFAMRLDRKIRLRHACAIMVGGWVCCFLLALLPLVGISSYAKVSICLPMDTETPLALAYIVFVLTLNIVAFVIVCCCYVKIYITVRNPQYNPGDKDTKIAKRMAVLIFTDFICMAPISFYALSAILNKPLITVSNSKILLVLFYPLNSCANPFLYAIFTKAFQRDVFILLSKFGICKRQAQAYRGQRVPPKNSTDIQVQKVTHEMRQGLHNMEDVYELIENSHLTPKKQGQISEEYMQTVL
Method in brief: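 Agonist activity read as cAMP rise via d2/cryptate HTRF competition, 1 h room-temperature detection, in HEK293 cells expressing TSHR. Fifteen-point titrations, each run in triplicate, with a 30 min room-temperature incubation beforehand.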

[5] = qHTS assay to identify small molecule agonists of the hypoxia (HIF-1) signaling pathway - cell viability counter screen (AID 1224844; calls by dose curve; further: nearly all actives have a fitted effect of over 50% in size)
Method in brief: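 CellTiter-Glo luminescence read-out, 30 min RT, taken in the same wells as the beta-lactamase HRE reporter assay; HRE-bla ME-180 cells, 0.5% dialyzed FBS, 17 hr compound treatment at 37C, 5% CO2.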

[6] = qHTS assay to identify small molecule agonists of H2AX (AID 1224845; active means well fitted activation curve with a large enough effect in the signal ratio in the repeat runs, not every such curve was filed as active; the % refers to the signal ratio)
Method in brief: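 Phospho-H2AX Ser139 measured by HTRF (ex 320 nm; em 665 and 620 nm) after 24 hr antibody incubation. Compounds, 15 concentrations, 0.76% DMSO, were applied to CHO-K1 cells for 3hr at 37C before lysis.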

[7] = qHTS assay to identify small molecule agonists of the hypoxia (HIF-1) signaling pathway (AID 1224846; active means well fitted activation curve with a large enough effect in the signal ratio in the repeat runs, not every such curve was filed as active; the % refers to the signal ratio)
Method in brief: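 Beta-lactamase FRET read-out (CCF4-AM substrate) from ME-180 cells carrying an HRE-driven bla reporter, after 17 hrs compound exposure at 37C/5% CO2. Cells were seeded at 2,000 per well in 0.5% dialyzed FBS medium and preincubated 5 hrs.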

[8] = qHTS assay to identify small molecule agonists of H2AX - cell viability counter screen (AID 1224847; calls by dose curve; further: top concentration of the series differs between compounds; nearly all actives have a fitted effect of over 30% in size)
Method in brief: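 Viability of CHO-K1 (wild type) cells after 3 hr compound exposure was measured by CellTiter-Glo luminescence.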

[9] = qHTS RealTime-Glo MT Cell Viability Assay in HepG2 cells - 24 hour (AID 1224867); further: nearly all actives have a fitted effect of over 50% in size
Method in brief: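 Tox21 10K library screened in qHTS format on HepG2 cells carrying RealTime-Glo reagents. Compounds were added after a 5 h preincubation, and the luminescent signal from continuous culture was measured repeatedly during 40 h treatment.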

[10] = A CellTox Green Cytotoxicity Assay to monitor cytotoxicity in HEK293 cells - 0 hour (AID 1224869); further: nearly all actives have a fitted effect of over 50% in size
Method in brief: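 Read-out: fluorescence of a cell-impermeant cyanine dye staining DNA of dead cells, proportional to cytotoxicity. HEK293, 600 cells/well with reagent, compound (23 nL DMSO) added after 5 h; reads at 0, 8, 16, 24, 32, 40 h.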

[11] = biological target: Nuclear receptor subfamily 1 group I member 3 (Homo sapiens) (UniProt Q14994); test: qHTS assay to identify small molecule agonists of the constitutive androstane receptor (CAR) signaling pathway (AID 1224839); further: nearly all actives have a fitted effect of over 15% in size; further: potency means the concentration at half of the fitted maximal effect;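 on activation: HepG2 cells stably carrying human CAR and a CYP2B6 luciferase reporter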
Sequence of Nuclear receptor subfamily 1 group I member 3 (Homo sapiens) (Q14994 whole entry, looked up): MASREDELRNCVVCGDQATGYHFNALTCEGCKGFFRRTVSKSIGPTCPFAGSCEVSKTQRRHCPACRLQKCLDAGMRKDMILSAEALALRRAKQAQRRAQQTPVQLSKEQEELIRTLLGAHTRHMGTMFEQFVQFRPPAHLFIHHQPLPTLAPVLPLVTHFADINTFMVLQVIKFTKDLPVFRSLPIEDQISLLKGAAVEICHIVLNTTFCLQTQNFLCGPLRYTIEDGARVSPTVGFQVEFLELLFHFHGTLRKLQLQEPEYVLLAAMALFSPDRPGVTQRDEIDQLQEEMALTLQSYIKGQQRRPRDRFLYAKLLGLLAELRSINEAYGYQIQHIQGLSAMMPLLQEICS
Method in brief: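 Stable hCAR/CYP2B6-2.2kb HepG2 line in DMEM with 10% FBS; compounds (15 concentrations) and 0.75 uM PK11195 final, 24 h at 37 C/5% CO2, then ONE-Glo luminescence after 30 min.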

[12] = qHTS RealTime-Glo MT Cell Viability Assay in HEK293 cells - 32 hour (AID 1224868); further: nearly all actives have a fitted effect of over 50% in size; further: potency means the concentration at half of the fitted maximal effect
Method in brief: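 Luminescence generated by NanoLuc from substrate produced by living HEK293 cells served as the viability signal. Each value reflects the reading at its stated time point during continuous 40 h compound exposure at 37 C.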

[13] = biological target: Nuclear receptor subfamily 1 group I member 3 (Homo sapiens) (UniProt Q14994); test: qHTS assay to identify small molecule antagonists of the constitutive androstane receptor (CAR) signaling pathway (AID 1224838);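 further: HepG2 cells stably expressing hCAR with CYP2B6 luciferase reporter stimulated by CITCO; nearly all actives have a fitted effect of over 40% in size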
Method in brief: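 Read-out: ONE-Glo luciferase luminescence after 30 min at room temperature. HepG2-CYP2B6-hCAR double-stable cells, compounds in 15-point titration plus 50 nM CITCO final, 24 h at 37 C/5% CO2.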

[14] = qHTS assay to identify small molecule antagonists of the estrogen related receptor signaling pathway with the pleiotropic PPARgamma coactivator (PGC) from Tox21 10K library (AID 1224841; call rule not given here)
Method in brief: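 Luminescence read-out (One-Glo luciferase reagent, 30 min at room temperature) from PGC/ERR cells exposed to DMSO-dissolved test compounds for 18 h at 37 C; cells, 2,000 per well, had been preincubated 6 h before compound transfer.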

[15] = qHTS assay to identify small molecule agonists of the estrogen related receptor signaling pathway with the pleiotropic PPARgamma coactivator (PGC) from Tox21 10K library (AID 1224842); further: nearly all actives have a fitted effect of over 15% in size
Method in brief: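 Luminescence from One-Glo (30 min, room temperature) measured after PGC/ERR cells had 18 h at 37 C with pinned compound (23 nL in DMSO). Cells had been seeded at 2,000 per well and pre-incubated 6 h.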

[16] = qHTS assay to identify small molecule antagonists of the estrogen related receptor (ERR) signaling pathway from Tox21 library (AID 1224848); further: nearly all actives have a fitted effect of over 50% in size
Method in brief: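 Luciferase luminescence (ONE-Glo, 30 min room temperature) was the read-out. Cells of the NTP-supplied ERR line, 2,000 per well, were given 6 h at 37 C before compound addition in DMSO and 18 h exposure at 37 C.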

[17] = qHTS assay to identify small molecule agonists of the estrogen related receptor (ERR) signaling pathway from Tox21 library (AID 1224849; calls by dose curve; further: nearly all actives have a fitted effect of over 15% in size); details: ERR reporter cell line, ONE-Glo luciferase, 18 h; at 92.4 µM (top of the series) unless noted
Method in brief: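 Luminescence readout (ONE-Glo, 30 min RT) after 18 h compound exposure at 37 C of NTP-supplied ERR reporter cells; cells were plated 6 h before compound addition by pin tool.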

[18] = qHTS assay to identify small molecule antagonists of the estrogen related receptor signaling pathway with the pleiotropic PPARgamma coactivator (PGC) from Tox21 10K library - cell viability counter screen (AID 1224840; active means well fitted cell-killing curve with a large enough effect in the repeat runs, not every such curve was filed as active; further: nearly all actives have a fitted effect of over 40% in size)
Method in brief: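 Fluorescence read-out of CellTiter-Fluor viability reagent, added after cells had been exposed to compound in DMSO for 17.5 h at 37 C; 30 min development at 37 C/5% CO2. Cells: PGC/ERR line, 2,000/well.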
On the % scale 0 is the no-effect control and ±100 the full control effect.

Cc1ccccc1C(=O)Nc1ccc(C(=O)N2CCCC(N(C)C)c3ccccc32)cc1 (stereo not given)
inactive: Potency [1] | Potency [2] | Potency [3] | Potency [4] | outcome [5] | outcome [6] | outcome [7] | Potency [8] | outcome [9] | outcome [10]

O=C(/N=N/C(=O)OCc1ccccc1)OCc1ccccc1
active: Potency [11] 54.5 µM | Potency [4] 24.3 µM
inactive: Potency [2] | Potency [3] | outcome [5] | outcome [6] | outcome [7] | Potency [8] | outcome [9] | Potency [12] | outcome [10]

Nc1ccc([N+](=O)[O-])c(N)c1
inactive: outcome [13] | Potency [11] | Potency [14] | outcome [15] | Potency [4] | outcome [5] | outcome [6] | outcome [7] | Potency [8] | Potency [16] | activity change, positive = activation [17] 5.15% | outcome [9] | Potency [12] | outcome [10]

Cc1ccc2c(c1)OCC(=O)CO2
inactive: Potency [1] | Potency [2] | outcome [13] | Potency [11] | outcome [18] | Potency [14] | Potency [4] | outcome [5] | outcome [6] | outcome [7] | Potency [8] | Potency [16] | outcome [9] | Potency [12] | outcome [10]

COCCOC(=O)C1=C(C)NC(C)=C(C(=O)OC(C)C)C1c1cccc([N+](=O)[O-])c1 (stereo not given)
inactive: Potency [1] | Potency [2] | Potency [3] | Potency [4] | outcome [5] | outcome [6] | outcome [7] | Potency [8] | outcome [10]

O=C(O)c1cc(Br)c(O)c(Br)c1
inactive: Potency [1] | Potency [3] | Potency [14] | outcome [15] | Potency [4] | outcome [5] | outcome [7] | Potency [8] | Potency [16] | activity change, positive = activation [17] 4.86% | outcome [9] | Potency [12] | outcome [10]

O=C(OCC1(COC(=O)c2cccnc2)CCCC(COC(=O)c2cccnc2)(COC(=O)c2cccnc2)C1O)c1cccnc1
inactive: Potency [1] | Potency [3] | Potency [11] | outcome [18] | Potency [4] | outcome [5] | outcome [6] | outcome [7] | Potency [8] | outcome [9] | Potency [12] | outcome [10]

COc1ccc(-c2cc(=O)c3c(O)cc(O[C@@H]4O[C@H](CO[C@@H]5O[C@@H](C)[C@H](O)[C@@H](O)[C@H]5O)[C@@H](O)[C@H](O)[C@H]4O)cc3o2)cc1O
inactive: Potency [2] | Potency [3] | Potency [14] | outcome [15] | outcome [5] | outcome [7] | Potency [8] | Potency [16] | activity change, positive = activation [17] -13.8% [at 42.5 µM] | outcome [9] | Potency [12] | outcome [10]

BrCc1cccc(Oc2ccccc2)c1
inactive: Potency [2] | Potency [3] | outcome [13] | outcome [18] | Potency [14] | outcome [15] | Potency [4] | outcome [5] | outcome [6] | outcome [7] | Potency [8] | Potency [16] | activity change, positive = activation [17] 0.526% | outcome [9] | Potency [12] | outcome [10]

CC(=O)Nc1cccc(C)c1
inactive: Potency [2] | Potency [4] | outcome [5] | outcome [6] | outcome [7] | Potency [8] | outcome [9] | outcome [10]

CCCN1C[C@H](CSC)C[C@@H]2c3cccc4[nH]cc(c34)C[C@H]21
inactive: Potency [1] | Potency [3] | outcome [18] | Potency [4] | outcome [5] | Potency [8] | outcome [9] | Potency [12] | outcome [10]

CC(=O)OC(C)OC(=O)C(C)c1ccc(-c2ccccc2)c(F)c1 (stereo not given)
inactive: Potency [2] | Potency [3] | Potency [11] | outcome [18] | Potency [4] | outcome [5] | outcome [6] | outcome [7] | Potency [8] | outcome [9] | Potency [12] | outcome [10]

O=C(OCC(COC(=O)c1cccnc1)(COC(=O)c1cccnc1)COC(=O)c1cccnc1)c1cccnc1
inactive: Potency [1] | outcome [13] | Potency [11] | outcome [18] | Potency [4] | outcome [5] | outcome [6] | outcome [7] | Potency [8] | outcome [9] | Potency [12] | outcome [10]

CC1(CO)CN(c2ccccc2)NC1=O (stereo not given)
inactive: Potency [1] | Potency [2] | Potency [3] | outcome [18] | Potency [4] | outcome [5] | outcome [7] | Potency [8] | outcome [9] | Potency [12] | outcome [10]

COCCc1ccc(OCC2CO2)cc1 (stereo not given)
inactive: Potency [1] | Potency [2] | outcome [13] | Potency [11] | outcome [18] | Potency [4] | outcome [5] | outcome [6] | Potency [8] | outcome [9] | Potency [12] | outcome [10]

O=C(OCC(O)CO)c1ccccc1Nc1ccnc2c(C(F)(F)F)cccc12 (stereo not given)
active: Potency [12] 4.25 µM
inactive: Potency [2] | Potency [3] | outcome [13] | Potency [11] | outcome [18] | Potency [4] | outcome [5] | outcome [6] | outcome [7] | Potency [8] | outcome [9] | outcome [10]

CC1COc2ccccc2N1 (stereo not given)
inactive: Potency [2] | Potency [3] | outcome [13] | Potency [11] | outcome [18] | Potency [14] | outcome [15] | Potency [4] | outcome [5] | outcome [6] | outcome [7] | Potency [8] | Potency [16] | activity change, positive = activation [17] 13.7% | outcome [9] | outcome [10]
